Chronic BCR inh: chronic active BCR signaling inhibition; Potency, µM (top dose mostly 46.1 µM), without a hit: top-dose activity change, negative = inhibition, hits mostly inhibitors; 0.05% of 340,000 active; ABC-DLBCL IkBa-CBG/CBR reporter, luminescence ratio, 4 h; active = well fitted inhibition curve with a large enough effect in the signal ratio, with a control signal flat, not every such curve was filed as active; inconclusive = small, poorly fitted or top-dose-only effect, or effect the other way, or a change in a side signal; the % refers to the signal ratio;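 note: potency is the fitted concentration of half-maximal effect; plate controls were basal doxycycline-induced cells for no effect and cells given 10 µM MG132 for full effect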
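Doxycycline induced both beetle luciferases in TMD8 lymphoma cells; IKK-driven degradation limits the IkappaBalpha-fused green signal, while red luminescence normalises for cell number and nonspecific effects. Compounds tested up to 46 uM, 4 hrs.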
DT40 TDP1 no CPT: qHTS for Inhibitors of human tyrosyl-DNA phosphodiesterase 1 (TDP1): qHTS in cells in absence of CPT. DT40 Tdp1-/- hTDP1 cells, no CPT, ATP luminescence, 48 h. Potency, µM (top dose mostly 46.2 µM), for inactives: top-dose activity change, negative = growth inhibition, actives largely listed as inhibitors. 15% of 420,000 active. AID 686978, 2013; note: potency is the fitted concentration of half-maximal effect; % is set by controls: 0 for no effect and ±100 for the full control effect; nearly all actives have a fitted effect of over 55% in size
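Growth of hTDP1-complemented DT40 Tdp1-knockout cells is measured by ATP luminescence after at least 48 hr compound exposure at 37 °C, with DMSO substituting for the 20 nM CPT used in the parallel screen.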
DT40 TDP1 CPT: growth inhibition of DT40 Tdp1-/-;hTDP1 cells with camptothecin (screen for TDP1 inhibitors) | AID 686979 | Potency, µM (doses to about 46.2 µM), for the others: top-dose activity change, negative = growth inhibition, actives largely listed as inhibitors | chicken DT40 Tdp1-/-;hTDP1 cells + 20 nM CPT, ATP luminescence, 48 h | 12% of 420,000 active; note: potency is the fitted concentration of half-maximal effect; % is set by controls: 0 for no effect and ±100 for the full control effect; nearly all actives have a fitted effect of over 55% in size
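Chicken DT40 Tdp1-/- cells complemented with human TDP1, 400 cells/well, exposed to compounds plus 20 nM camptothecin for at least 48 h at 37 C; viability read as ATP content by CellTiter-Glo luminescence.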
MCF10A rerep: induces DNA re-replication in MCF 10a normal breast cells; MCF 10A DNA re-replication, Hoechst nuclear intensity, 48 h; 2.9% of 350,000 active; Potency, µM (series often up to 46.1 µM), for the others: at the top dose activity, positive = re-replication, usual class: activators; AID 624296; note: potency is the fitted concentration of half-maximal effect; % of control where 0% means no effect; nearly all actives have a fitted effect of over 50% in size
SW480 rerep: induces DNA re-replication in SW480 colon adenocarcinoma cells | SW480 DNA re-replication, Hoechst DNA content imaging, 48 h | Potency, µM (top dose mostly 46.1 µM), inactives show top-dose re-replication activation, hits mostly activators | 1.8% of 340,000 active | AID 624297; note: potency is the fitted concentration of half-maximal effect; % of control where 0% means no effect; nearly all actives have a fitted effect of over 55% in size
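Cells (250 per well) received 23 nL compound or DMSO by pin tool and were kept 48 hr at 37 C, 5% CO2. Nuclei were then stained with Hoechst for 40 min and scanned for DNA content.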
IL1B secr inh: blocks inflammasome-driven IL-1 beta release; THP-1 LPS/ATP IL-1B secretion, AlphaLISA, 16 h; hits give low values; activity change, % at 57.5 µM; 4.7% of 360,000 active; AID 743279; in the data active = activity change below about -50%; inconclusive = mostly about -30% to -49%; note: % is set by controls: 0 for no effect and ±100 for the full control effect
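THP-1 cells pretreated 1 hr with compounds (up to 57.5 uM final), then stimulated with LPS (250 ng/mL final) plus ATP (1.25 mM final); secreted IL-1B measured by AlphaLISA after 16 hr, decreased signal indicating inhibition.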
* = called active by the depositor. Shown are actives, neighbours in structure and some others; about 19% of the full set was active somewhere. Unless noted, calls come from the whole dose curve; as a rule, active = well fitted curve in the direction sought with a large enough effect; inconclusive = small, poorly fitted or top-dose-only effect, or another doubt; inactive = no such curve, though single readings can be large; an effect the other way counts as inactive or inconclusive.

For CC1CCN(C(=O)Cn2cc(SCc3ccccc3)c3ccccc32)CC1 the results were DT40 TDP1 no CPT 16µM* and DT40 TDP1 CPT 21µM*.
Screening Cc1nc(NC(C)C)c2cnn(CCc3ccccc3)c2n1 returned Chronic BCR inh inconclusive, DT40 TDP1 no CPT inconclusive, DT40 TDP1 CPT -21%, MCF10A rerep 21µM*, SW480 rerep 4% and IL1B secr inh -18.
`O=C(c1cc2ccccc2[nH]1)N(Cc1cccnc1)CC1CCCN(C2CCCCC2)C1` (configuration not stated) gave Chronic BCR inh 1%, DT40 TDP1 no CPT inconclusive, DT40 TDP1 CPT inconclusive, MCF10A rerep inconclusive, SW480 rerep inconclusive and IL1B secr inh -9.
`O=C(Nc1ccc(Cl)c(Cl)c1)Nc1cc(S(=O)(=O)N2CCOCC2)ccc1N1CCCC1` gave Chronic BCR inh 7%, DT40 TDP1 no CPT 18µM*, DT40 TDP1 CPT inconclusive, MCF10A rerep -1%, SW480 rerep 2% and IL1B secr inh -60*.
For COc1ccccc1-n1nnnc1SCC(=O)N(C)C1CCS(=O)(=O)C1 (configuration not stated) the results were Chronic BCR inh -3%, DT40 TDP1 no CPT 16%, DT40 TDP1 CPT -7%, MCF10A rerep 16%, SW480 rerep -5% and IL1B secr inh 0.
For O=C(Nc1nc2ccccc2n1CCN1CCOCC1)c1cn(-c2ccccc2)nc1-c1ccccc1 the results were Chronic BCR inh 10%, DT40 TDP1 no CPT 18µM*, DT40 TDP1 CPT 18µM*, MCF10A rerep inconclusive, SW480 rerep inconclusive and IL1B secr inh 60.
Screening CC(C)C(=O)NNS(=O)(=O)c1ccccc1[N+](=O)[O-] returned Chronic BCR inh 7%, DT40 TDP1 no CPT -4%, DT40 TDP1 CPT 5%, MCF10A rerep -9%, SW480 rerep -2% and IL1B secr inh 6.
CCCCCCC(O)(c1ccccc1)C(CN1CCOCC1)c1ccccc1 (configuration not stated) was read as Chronic BCR inh 3%, DT40 TDP1 no CPT 23µM*, DT40 TDP1 CPT 18µM*, MCF10A rerep inconclusive, SW480 rerep 3% and IL1B secr inh 0.
Screening CCC(NC(=O)C1(C)CC1(Br)Br)c1ccc(C)cc1 (configuration not stated) returned Chronic BCR inh -3%, DT40 TDP1 no CPT -28%, DT40 TDP1 CPT inconclusive, MCF10A rerep -3%, SW480 rerep 1% and IL1B secr inh 9.
O=C(Nc1ccc2c(c1)OCCO2)C1c2ccccc2OCC(=O)N1Cc1ccccc1 (configuration not stated) was read as DT40 TDP1 no CPT 1%, DT40 TDP1 CPT -22% and IL1B secr inh 6.
Screening O=C(O)c1ccc2c(c1)C(=O)N([C@H](Cc1ccc(O)cc1)C(=O)O)C2=O returned Chronic BCR inh -13%.
Screening COc1ccc(-n2nc(C(=O)Nc3cc(OC)c(OC)c(OC)c3)c(=O)n(C)c2=O)cc1 returned DT40 TDP1 no CPT -28% and DT40 TDP1 CPT inconclusive.
COc1cc2c(cc1NC(=O)c1ccccc1F)CCCC2 was read as Chronic BCR inh 5%, DT40 TDP1 no CPT 21µM*, DT40 TDP1 CPT inconclusive, MCF10A rerep 12%, SW480 rerep 1% and IL1B secr inh 9.

From PubChem
